Experimental findings from PubChem BioAssay (EPA / NIEHS) are described below.

The structures appear in SMILES notation. Inconclusive results are not listed. More than one record can exist for a structure, and the calls need not agree. The source made the active and inactive calls. The calls were made as follows: active = hit-call score of the fitted dose curve at least 0.9, where 1 is the maximum; inconclusive = response in the unintended direction; inactive = score below 0.9. Where a SMILES comes first, the peptide text is derived from it. [ ]: non-standard residue; d: D form. pGlu = O=C1CC[C@@H](C(=O)O)N1

A word on the AC50: it is the midpoint of the concentration-response curve, whichever way the signal moves.

The nature of assay [1]: TOX21_p53_BLA_p2_viability: Viability Assessment in the Tox21 HCT-116 p53 Agonism Beta-lactamase Assay, Phase 2 (AID 2283591).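 Also: compound exposure lasted 16 h at 37 °C; actives lower the ATP signal meaning cytotoxicity.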 In short, it runs like this:
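HCT-116 p53-bla cells (4000/well) rested 5 h at 37C, then received compounds in DMSO (217-fold dilution) for 16 h at 37C, 5% CO2. After the CCF4 read, CellTiter-Glo was added; ATP luminescence was read after 30 min at room temperature.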

The nature of assay [2]: TOX21_p53_BLA_p4_viability: Viability Assessment in the Tox21 HCT-116 p53 Agonism Beta-lactamase Assay, Phase 4 (AID 2283597).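 Also: hits lower the luminescence signal meaning cytotoxicity.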 The gist of the method: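 Viability is taken as cellular ATP: after 16 h compound exposure of HCT116 cells and a 2 h room-temperature CCF4-AM substrate step, CellTiter-Glo reagent is added and luminescence is measured 30 min later.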
Assay [3] concerns the target Cellular tumor antigen p53 (Homo sapiens) (UniProt P04637). Description: TOX21_p53_BLA_p4_ratio: Tox21 HCT-116 p53 Agonism Beta-lactamase Assay, Ratio, Phase 4 (AID 2283601). The gist of the method:
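HCT116 cells carrying an inducible beta-lactamase reporter were plated at 4000 cells/well, rested 5 h, then exposed to compounds in DMSO (217-fold dilution) for 16 h at 37C. CCF4-AM substrate was loaded 2 h at room temperature; 460/530 nm emission ratio scored gain-of-signal versus DMSO.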

Assay [4] deals with Thyroid hormone receptor alpha (Rattus norvegicus) + Thyroid hormone receptor beta (Rattus norvegicus) (UniProt P18113+P63059). Description: TOX21_TR_LUC_GH3_Antagonist_Followup: Tox21 GH3 Thyroid Hormone Receptor Antagonism Luciferase Follow-Up Assay (AID 2283942). The gist of the method: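 In a GH3 luciferase reporter line, test chemicals spanning 92 uM to 5nM final are co-incubated 24 h with 1.0 nM T3. Activity is expressed as relative luminescence units and analysed relative to DMSO.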

A further assay deals with THRA (gene 7067) (UniProt P10827). The assay is described as follows: TOX21_TRA_COA_Antagonist_Followup_ratio: Tox21 Thyroid Hormone Receptor alpha Antagonism through Coactivator Recruitment Follow-Up Assay, Ratio (AID 2283953). In short, it runs like this: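 GST-TRα LBD 2.5 nM, BSA 0.10%, + cpd; then FITC-SRC-2 peptide 200 nM + Tb-anti-GST Ab 2 nM. TR-FRET ratio 520/495 nm. Norm: DMSO = 0%, T3 = 100%.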

Another assay deals with THRB (gene 7068) (UniProt P10828). Description: TOX21_TRB_BLA_Antagonist_Followup_ratio: Tox21 Thyroid Hormone Receptor beta Antagonism Beta-lactamase (BLA) Follow-Up Assay, Ratio (AID 2283958). In short, it runs like this: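 Beta-lactamase reporter ratio (460/530 nm, CCF4-AM substrate, 2 h room temperature) was read in TRb-bla HEK293T cells after 18 h compound treatment (11 concentrations, triplicate) at 37C in 2% charcoal-stripped FBS medium. Loss of signal fitted against DMSO.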

The nature of assay [5]: TOX21_TR_RXR_BLA_Antagonist_Followup_viability: Viability Assessment in the Tox21 Thyroid Hormone Receptor beta Retinoid X Receptor alpha (RXRa) Antagonism Beta-lactamase (BLA) Follow-Up Assay (AID 2283979). The gist of the method: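 RXRa-UAS-bla HEK293T cells seeded 2,500/well in phenol red-free DMEM with 2% charcoal-stripped FBS, attached 5 h, then exposed to compounds at 11 concentrations in triplicate for 16 h at 37C/5% CO2. Viability read by CellTiter-Glo ATP luminescence; bidirectional fit versus DMSO.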

The nature of assay [6]: TOX21_p53_BLA_p5_viability: Viability Assessment in the Tox21 HCT-116 p53 Agonism Beta-lactamase Assay, Phase 5 (AID 2283600). The gist of the method: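 Viability is taken from cellular ATP content, measured by luciferase luminescence in the same wells after the beta-lactamase ratio read. Cells are seeded at 4000 per well and exposed to DMSO-dissolved compounds, diluted 217-fold, for 16 h.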

For assay [7], the target named is Cellular tumor antigen p53 (Homo sapiens) (UniProt P04637). Description: TOX21_p53_BLA_p5_ratio: Tox21 HCT-116 p53 Agonism Beta-lactamase Assay, Ratio, Phase 5 (AID 2283599). In short, it runs like this:
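HCT-116 cells carrying a p53-inducible beta-lactamase reporter were seeded at 4000 cells/well and dosed after 5 h with compound in DMSO (217-fold dilution). After 16 h at 37C, CCF4-AM substrate was added for 2 h, and the 460/530 nm emission ratio was scored as gain-of-signal versus DMSO.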

The target is the same in assay [8]. Description: TOX21_p53_BLA_p2_ratio: Tox21 HCT-116 p53 Agonism Beta-lactamase Assay, Ratio, Phase 2 (AID 2283592). In short, it runs like this: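 Cleaved-to-uncleaved substrate ratio (460 vs 530 nm) measured in HCT116 cells with an inducible beta-lactamase reporter linked to p53 activity. Compounds incubated 16 h at 37C before 2 h room-temperature CCF4-AM loading.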

Assay [9] can be described thus: TOX21_p53_BLA_p3_viability: Viability Assessment in the Tox21 HCT-116 p53 Agonism Beta-lactamase Assay, Phase 3 (AID 2283593).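 Also: cells exposed to compound for 16 h before reading.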 In short, it runs like this:
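HCT-116 cells (4000/well) rested 5 h at 37C, then got DMSO compounds by pin tool (217-fold dilution) for 16 h at 37C, 5% CO2. After the bla read, CellTiter-Glo was added and luminescence read at 30 min, room temperature.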

The target in assay [10] is Cellular tumor antigen p53 (Homo sapiens) (UniProt P04637). The assay is described as follows: TOX21_p53_BLA_p3_ratio: Tox21 HCT-116 p53 Agonism Beta-lactamase Assay, Ratio, Phase 3 (AID 2283596). In short, it runs like this:
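Cells were seeded at 4000/well, rested 5 h at 37C, then dosed with DMSO compound solutions (217-fold dilution) for 16 h. CCF4-AM substrate was loaded for 2 h at room temperature, and the 460/530 nm emission ratio was fitted for gain of signal versus DMSO.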

Sequence of Cellular tumor antigen p53 (Homo sapiens) (P04637 whole entry, looked up): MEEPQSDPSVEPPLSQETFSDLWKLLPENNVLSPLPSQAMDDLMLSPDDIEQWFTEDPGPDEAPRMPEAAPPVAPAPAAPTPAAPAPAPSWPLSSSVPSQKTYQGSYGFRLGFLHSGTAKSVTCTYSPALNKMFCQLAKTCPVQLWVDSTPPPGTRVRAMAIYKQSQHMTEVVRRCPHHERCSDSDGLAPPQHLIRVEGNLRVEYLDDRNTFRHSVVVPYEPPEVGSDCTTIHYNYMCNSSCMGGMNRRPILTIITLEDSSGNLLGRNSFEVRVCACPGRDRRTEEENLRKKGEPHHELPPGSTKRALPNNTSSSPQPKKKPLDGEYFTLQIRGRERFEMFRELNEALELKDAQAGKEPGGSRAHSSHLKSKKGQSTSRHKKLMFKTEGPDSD
Sequence of THRA (gene 7067) (P10827 whole entry, looked up, the tested form may be a part): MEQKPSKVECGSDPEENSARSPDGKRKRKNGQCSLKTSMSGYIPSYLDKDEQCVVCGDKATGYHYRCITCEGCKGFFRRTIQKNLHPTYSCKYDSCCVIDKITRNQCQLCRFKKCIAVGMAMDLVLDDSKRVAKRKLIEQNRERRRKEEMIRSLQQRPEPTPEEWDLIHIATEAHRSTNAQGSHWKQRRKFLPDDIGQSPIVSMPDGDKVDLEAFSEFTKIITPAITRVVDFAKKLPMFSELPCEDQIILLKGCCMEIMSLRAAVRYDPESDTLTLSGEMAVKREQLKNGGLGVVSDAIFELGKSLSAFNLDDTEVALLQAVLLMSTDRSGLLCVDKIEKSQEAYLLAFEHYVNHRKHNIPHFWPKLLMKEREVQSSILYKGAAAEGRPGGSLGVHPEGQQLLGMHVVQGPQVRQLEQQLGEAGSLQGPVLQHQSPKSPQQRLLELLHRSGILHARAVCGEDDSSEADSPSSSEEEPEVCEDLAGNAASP
Sequence of THRB (gene 7068) (P10828 whole entry, looked up): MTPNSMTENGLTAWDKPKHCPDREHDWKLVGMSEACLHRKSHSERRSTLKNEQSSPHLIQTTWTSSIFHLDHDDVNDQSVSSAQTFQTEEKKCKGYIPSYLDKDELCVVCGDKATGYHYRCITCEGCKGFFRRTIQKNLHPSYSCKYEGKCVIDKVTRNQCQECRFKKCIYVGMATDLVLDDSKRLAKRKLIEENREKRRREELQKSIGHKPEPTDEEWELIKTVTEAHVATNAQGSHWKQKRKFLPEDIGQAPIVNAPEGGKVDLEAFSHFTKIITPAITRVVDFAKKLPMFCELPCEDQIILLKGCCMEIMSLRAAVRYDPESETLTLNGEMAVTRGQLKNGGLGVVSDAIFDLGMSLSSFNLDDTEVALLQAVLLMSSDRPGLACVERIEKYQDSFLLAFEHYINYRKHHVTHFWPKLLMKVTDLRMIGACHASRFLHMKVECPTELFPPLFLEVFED

For `Cc1onc(-c2ccccc2)c1C(=O)N[C@@H]1C(=O)N2[C@@H]1SC(C)(C)[C@@H]2C(=O)O`, the outcome in assay [1], in assay [2] and in assay [3] was inactive.

`O=C(CCCCCCCCC#CI)Oc1ccccc1`: the call (in assay [1]; in assay [2]; in assay [3]; in [4]; with THRA (gene 7067); in the assay with THRB (gene 7068)) was inactive. Also, the compound was called inactive in [5].

Turning to `CC(C)=CCC/C(C)=C/CC/C(C)=C/CCC(=O)OC/C=C(\C)CCC=C(C)C`, the outcome in assay [1], in assay [2] and in assay [3] was inactive.

Regarding `CCCNCC(O)COc1ccccc1C(=O)CCc1ccccc1` (centres undefined), the outcome in assay [1], in [2] and in assay [6] was inactive.

Consider `O=P(O)(O)C(O)(Cc1cnc2ccccn12)P(=O)(O)O`, for which the compound was classed as inactive in assay [1] and in assay [7].

Regarding `OC1OC[C@@H](O)[C@H](O)[C@@H]1O` (some centres undefined), the compound was called inactive in [1], in assay [2] and in assay [3].

Turning to `Nc1nc2c(ncn2CCC(CO)CO)c(=O)[nH]1`, the result in [1], in assay [2] and in assay [6] was inactive.

As for `CCCCC(=O)N(C)C`, the result in assay [1], in [7] and in [3] was inactive.

Consider `COc1cc2c(cc1O)CCN[C@]21CS[C@@H]2c3c(OC(C)=O)c(C)c4c(c3[C@H](COC1=O)N1[C@@H]2[C@H]2c3c(cc(C)c(OC)c3O)C[C@@H]([C@@H]1O)N2C)OCO4`, for which, in [8], the half-maximal activity concentration (AC50) was 0.00174 µM (active) and the outcome was inactive.

As to `CC(C)CNCC(C)C`, the result in [1], in assay [7], in assay [6] and in [3] was inactive.

`CC(=O)N(CC(O)CO)c1c(I)c(C(=O)NCC(O)CO)c(I)c(C(=O)NCC(O)CO)c1I` (centres undefined): the outcome in assay [8], in assay [9], in assay [10] and in [2] was inactive.

On to `CCCCCCCC/C=C\CCCCCCCCCCCC(=O)O`, for which the result in assay [1], in assay [7] and in [3] was inactive.

Regarding `C=CC(=O)OCC[N+](C)(C)C`, the result in assay [8] was inactive.

For the compound `CC1=C(C/C=C(\C)CCC[C@H](C)CCC[C@H](C)CCCC(C)C)C(=O)c2ccccc2C1=O`, the outcome in assay [1] and in assay [3] was inactive.

In the case of `COC(=O)CCCCC(=O)O`, the outcome in [8], in assay [9] and in assay [10] was inactive.

As to `CC(=O)O[C@H]1C[C@@H]2CC[C@@H]3[C@H](CC[C@@]4(C)[C@H]3C[C@H](N3CC[N+](C)(C)CC3)[C@@H]4OC(C)=O)[C@@]2(C)C[C@@H]1N1CC[N+](C)(C)CC1`, the result in [1], in assay [7], in [6] and in assay [3] was inactive.

`CCCCCCCCCC#N`: the compound was classed as inactive in assay [1], in [7] and in assay [3].

As for `O=C1NCCN1`, the outcome in assay [8], in assay [9], in [10] and in assay [2] was inactive.

On to `CC(C)[C@@H](C)/C=C/[C@@H](C)[C@H]1CC[C@H]2/C(=C/C=C3\C[C@@H](O)CC[C@@H]3C)CCC[C@]12C`, for which the result in assay [8], in assay [9], in assay [10] and in [2] was inactive.

`COC1[C@@H](O[C@@H]2O[C@H](C)[C@@H](O[C@H]3C[C@@](C)(O)[C@H](OC(=O)CC(C)C)[C@H](C)O3)[C@H](N(C)C)[C@H]2O)[C@@H](CC=O)C[C@@H](C)[C@@H](O)/C=C/C=C/C[C@@H](C)OC(=O)C[C@H]1OC(C)=O` (some centres undefined): the outcome in [8], in [9], in [10] and in assay [2] was inactive.

On to `CCOC(=O)CC(C)=O`, for which the compound was called inactive in assay [1] and in assay [6].

Regarding `OC[C@H]1O[C@@H](O[C@@H]2[C@@H](CO)O[C@](O)(CO)[C@H]2O)[C@H](O)[C@@H](O)[C@H]1O`, the call in [1], in assay [7], in [6] and in assay [3] was inactive.

As to `CC(C)(C)C1(O)CCN2CC3c4ccccc4CCc4cccc(c43)C2C1` (centres undefined), the result in assay [8] was inactive.

Turning to `c1ccsc1`, in assay [8], the result was inactive.

For `C[C@H](N)[C@H](O)c1cccc(O)c1`, the outcome in assay [8] and in [9] was inactive.

On to `OC(CN1CCCCC1)c1cc(-c2ccccc2)on1` (centres undefined), for which the outcome in assay [1] and in [3] was inactive.

As to `Nc1cc(C(=O)O)ccc1Cl`, the outcome in assay [8] and in [9] was inactive.

With `Clc1ccnc(Cl)n1`, the result in assay [8] and in assay [9] was inactive.

On to `O=C(O)c1cc2ccccc2c(Cc2c(O)c(C(=O)O)cc3ccccc23)c1O`, for which the compound was classed as inactive in [1], in [7], in assay [6] and in assay [3].

For `O=C(O)c1ccc(Cl)cc1Cl`, the result in [1], in [7] and in assay [3] was inactive.

Regarding `NS(=O)(=O)c1cc(C(=O)O)cc(N2CCCC2)c1Oc1ccccc1`, the call in assay [1], in [6] and in assay [3] was inactive.

In the case of `O=[N+]([O-])c1ccc(F)c(Cl)c1`, the result in assay [8] and in [9] was inactive.

In the case of `CCOC(=O)O[C@]1(C(=O)COC(=O)CC)CC[C@H]2[C@@H]3CCC4=CC(=O)C=C[C@]4(C)[C@H]3[C@@H](O)C[C@@]21C`, the compound was classed as inactive in [1], in [7], in [6] and in assay [3].

As for `C[N+]1(CCCCC[N+]2(C)CCCC2)CCCC1`, the compound was classed as inactive in assay [1], in [7] and in [3].

Take `CSSc1ccoc1C`: the result in assay [8] and in assay [9] was inactive. For the same compound, in assay [10], the AC50 is 40.4 µM (active).

For the compound `CC[C@H](C)[C@H](NC(=O)[C@H](Cc1ccccc1)NC(=O)[C@H](C)NC(=O)[C@H](CC(=O)O)NC(=O)[C@H](CCCCN)NC(=O)[C@H](CO)NC(=O)[C@@H]1CCCN1C(=O)[C@@H]1CCC(=O)N1)C(=O)NCC(=O)N[C@@H](CC(C)C)C(=O)N[C@@H](CCSC)C(N)=O` ([pGlu]PSKDAFIGLM-NH2), the call in assay [1], in assay [7], in assay [6] and in assay [3] was inactive.

For the compound `C[Si](C)(C)Cl`, the outcome in assay [1] and in assay [3] was inactive.
